Experimental data published in PubChem BioAssay AID1159580 (chemical genetic matrix, 2015).
Several values for one entry are separate records, joined by “and”; a condition that tells them apart may be missing. Identical values can stand only once. About 2,000 (36%) of roughly 5,500 compounds were called active. Another 18% or so got no clear call; they are omitted. Rule as the data show it: active = normalized growth mostly below about 0.91 (no sharp cut-off); inconclusive = no clear call, values can overlap the other calls; inactive = mostly above about 0.92. Some of the results follow.

Test: chemical genetic growth profiling, strain panel (AID 1159580);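 also: tested at 20 µM; growth read once vehicle control cultures reached saturation at 30 °C; 1 = growth at the plate median or of vehicle wells; lower values mean less growth of the strain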
Details: S. cerevisiae deletion strains, growth OD

Measured: normalized growth

CN(C(=O)CN(CCO)CC(=O)N(C)C(C)(C)Cc1ccccc1)C(C)(C)Cc1ccccc1
inactive: locus YAL021C, strain ccr4, stronger effect = lower value 1.01 | locus YAL026C, strain drs2, stronger effect = lower value 1.02 | locus YAL030W, strain snc1, stronger effect = lower value 1 | locus YBL061C, strain skt5, stronger effect = lower value 1.01 | locus YBR009C, strain hhf1, stronger effect = lower value 1.01 | locus YBR021W, strain FUR4, stronger effect = lower value 0.985 | locus YBR023C, strain chs3, stronger effect = lower value 1.01 | locus YBR171W, strain sec66, stronger effect = lower value 1.04 | locus YBR229C, strain ROT2, stronger effect = lower value 0.993 | locus YBR231C, strain swc5, stronger effect = lower value 1 | locus YBR279W, strain paf1, stronger effect = lower value 1.01 | locus YCL011C, strain gbp2, stronger effect = lower value 1.01 | locus YCL016C, strain dcc1, stronger effect = lower value 1.01 | locus YCL029C, strain bik1, stronger effect = lower value 0.97 | locus YCL061C, strain MRC1, stronger effect = lower value 1.02 | locus YCL069W, strain vba3, stronger effect = lower value 1.01 | locus YCR088W, strain abp1, stronger effect = lower value 1.01 | locus YDL005C, strain med2, stronger effect = lower value 1 | locus YDL035C, strain GPR1, stronger effect = lower value 0.954 | locus YDL040C, strain nat1, stronger effect = lower value 1 | locus YDL074C, strain BRE1, stronger effect = lower value 0.978 | locus YDL101C, strain DUN1, stronger effect = lower value 1 | locus YDL134C, strain PPH21, stronger effect = lower value 0.983 | locus YDL185W, strain tfp1, stronger effect = lower value 0.954 | locus YDL192W, strain arf1, stronger effect = lower value 0.98 | locus YDR001C, strain nth1, stronger effect = lower value 1.01 | locus YDR069C, strain doa4, stronger effect = lower value 1.01 | locus YDR101C, strain arx1, stronger effect = lower value 1 | locus YDR137W, strain rgp1, stronger effect = lower value 1.07 | locus YDR159W, strain sac3, stronger effect = lower value 0.998 | locus YDR162C, strain NBP2, stronger effect = lower value 0.957 | locus YDR195W, strain ref2 0.995 | locus YDR297W, strain sur2, stronger effect = lower value 1 | locus YDR318W, strain mcm21, stronger effect = lower value 0.979 | locus YDR334W, strain swr1, stronger effect = lower value 1.02 | locus YDR335W, strain msn5, stronger effect = lower value 1.01 | locus YDR388W, stronger effect = lower value 0.979 | locus YDR392W, strain spt3, stronger effect = lower value 0.981 | locus YDR502C, strain sam2, stronger effect = lower value 0.981 | locus YEL003W, strain gim4, stronger effect = lower value 1.01 | locus YEL037C, strain rad23, stronger effect = lower value 1.02 | locus YEL061C, strain CIN8 (second series), stronger effect = lower value 1.02 | locus YEL061C, strain CIN8, stronger effect = lower value 0.997 | locus YER015W, strain faa2, stronger effect = lower value 1.02 | locus YER016W, strain bim1, stronger effect = lower value 1.03 | locus YER110C, stronger effect = lower value 0.976 | locus YER111C, strain swi4, stronger effect = lower value 1.02 | locus YER155C, strain BEM2 (second series), stronger effect = lower value 1.02 | locus YER155C, strain BEM2, stronger effect = lower value 0.994 | locus YER167W, strain BCK2, stronger effect = lower value 0.987 | locus YFR010W, strain ubp6, stronger effect = lower value 1.01 | locus YGL078C, strain dbp3, stronger effect = lower value 0.983 | locus YGL086W, strain mad1, stronger effect = lower value 0.979 | locus YGL167C, strain pmr1, stronger effect = lower value 1.01 | locus YGL173C, strain kem1, stronger effect = lower value 1.02 | locus YGL227W, strain vid30, stronger effect = lower value 1.02 | locus YGL240W, strain doc1, stronger effect = lower value 0.986 | locus YGL248W, strain PDE1, stronger effect = lower value 1.01 | locus YGL253W, strain hxk2, stronger effect = lower value 1.03 | locus YGR078C, strain PAC10, stronger effect = lower value 1 | locus YGR135W, strain pre9, stronger effect = lower value 0.973 | locus YGR229C, strain SMI1, stronger effect = lower value 0.98 | locus YGR252W, strain gcn5, stronger effect = lower value 1.01 | locus YHR013C, strain ard1, stronger effect = lower value 1.04 | locus YHR027C, strain rpn1, stronger effect = lower value 1.02 | locus YHR030C, strain SLT2, stronger effect = lower value 0.985 and 0.989 | locus YHR079C, strain IRE1 (second series), stronger effect = lower value 0.975 | locus YHR079C, strain IRE1, stronger effect = lower value 0.98 | locus YHR094C, strain hxt1, stronger effect = lower value 0.99 | locus YHR129C, strain ARP1, stronger effect = lower value 0.992 | locus YHR142W, strain chs7, stronger effect = lower value 1.02 | locus YHR200W, strain rpn10, stronger effect = lower value 0.971 | locus YIL066C, strain RNR3, stronger effect = lower value 0.996 | locus YIL073C, strain SPO22, stronger effect = lower value 1.14 | locus YIL125W, strain kgd1, stronger effect = lower value 0.988 | locus YIR030C, strain dcg1, stronger effect = lower value 0.976 | locus YJL092W, strain hpr5, stronger effect = lower value 1.01 | locus YJL095W, strain BCK1 (second series), stronger effect = lower value 1.01 | locus YJL095W, strain BCK1, stronger effect = lower value 1.01 | locus YJL115W, strain asf1, stronger effect = lower value 1.02 | locus YJL129C, strain trk1, stronger effect = lower value 1.02 | locus YJL134W, strain LCB3, stronger effect = lower value 0.986 | locus YJL154C, strain vps35, stronger effect = lower value 1.01 | locus YJL164C, strain tpk1, stronger effect = lower value 1 | locus YJL166W, strain qcr8, stronger effect = lower value 1.01 | locus YJL168C, strain set2, stronger effect = lower value 0.989 | locus YJL187C, strain SWE1 (second series), stronger effect = lower value 1.01 | locus YJL187C, strain SWE1, stronger effect = lower value 1.01 | locus YJR043C, strain POL32, stronger effect = lower value 0.962
